Consider three molecules from PubChem BioAssay AID493076 (National Center for Advancing Translational Sciences (NCATS), 2011).

Each structure is given as a SMILES string. The list shows a part of the results. Records with an inconclusive call do not appear. Activity calls are given as the source filed them. The call rests on the fitted dose curve; in most records, active means well fitted curve in the direction sought with a large enough effect; inconclusive means small, poorly fitted or top-dose-only effect, or effect the other way, or another doubt; inactive means no such curve, though single readings can be large or run the other way.

Thyrotropin-releasing hormone receptor (Homo sapiens), sequence (P34981 whole entry, looked up): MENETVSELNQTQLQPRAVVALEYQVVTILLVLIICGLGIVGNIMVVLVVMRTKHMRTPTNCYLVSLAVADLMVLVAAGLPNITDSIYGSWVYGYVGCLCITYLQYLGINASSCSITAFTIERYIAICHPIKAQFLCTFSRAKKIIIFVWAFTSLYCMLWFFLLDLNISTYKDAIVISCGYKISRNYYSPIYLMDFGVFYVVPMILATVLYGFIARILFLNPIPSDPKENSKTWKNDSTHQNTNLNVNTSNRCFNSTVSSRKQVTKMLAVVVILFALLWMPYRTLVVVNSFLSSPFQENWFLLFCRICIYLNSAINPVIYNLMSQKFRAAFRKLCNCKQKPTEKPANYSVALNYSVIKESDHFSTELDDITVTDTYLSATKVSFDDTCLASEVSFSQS

The target of this assay is Thyrotropin-releasing hormone receptor (Homo sapiens) (UniProt P34981). The assay can be described thus: qHTS for Small Molecule Agonists and Allosteric Enhancers of Human TRH Receptor: Confirmation Screen for Enhancers. As to conditions: TRH receptor cell assay, enhancer confirmation qHTS; series mostly up to 46.1 µM. The source says:
NIH Chemical Genomics Center [NCGC]
NIH Molecular Libraries Probe Centers Network [MLPCN]
Assay Submitter (PI): Marvin Gershengorn
This project aims to identify small drug-like molecules that activate (agonists) the thyrotropin releasing hormone (TRH) receptor (TRHR) or enhance its TRH-stimulated activity (allosteric enhancers). TRHR, a drug-accessible cell surface receptor expressed in specific brain regions, and its ligand TRH have been implicated in several central nervous system disorders, including depression and anxiety. Small molecule TRHR agonists or allosteric enhancers that are metabolically stable and able to cross the blood-brain barrier might serve as probes to elucidate the roles of brain TRH receptors in animal models, and might be valuable as lead compounds for the development of drugs to treat patients with central nervous system disorders.
Upon TRHR-Gq activation in TRHR cells, intracellular calcium is released from stores in the endoplasmic reticulum. […] This primary screen measures compound-induced enhancement of an EC20 stimulation of the receptor by its native ligand.
For the HTS assay freshly prepared cells are plated at a density of 2000/well in 3 ul of complete DMEM medium containing 10% serum in 1536-well plates and cultured over night at 37 C in a humidified incubator with 5% CO2. The next day, 2 ul of a no wash calcium dye (ABD Bioquest) was added to the cells and plates were incubated at room temperature for 1 hour. For the assay, assay plates were loaded into the FDSS kinetic plate reader. A 10 cycle (1 second/cycle) baseline measurement is taken and then the FDSS online 1536 pintool delivers 23 nl of compound library (as well as TRH controls) to the plate. The plate is measured for kinetically at 1 cycle/sec for 180 seconds and is considered to be the agonist portion of the assay (eg, compounds which activate a positive calcium response during this portion are flagged as potential agonists). Following the 180 second read, 1 ul of either an EC20 (positive modulation assay) is delivered by an onboard pipette head. Measurements are taken kinetically for an additional 180 seconds.
TRHR FDSS Screening Protocol
1. Reagent, 3 uL 2000 cells/well 1536 TC treated Black plate in media containing 10% FCS
2. Time, 18 hours, 33.5C 5% CO2 (cells grown at 37C)
3. Reagent, 2 uL ABD fluo-8 Ca dye
4. Time, 30 min-1.5hrs hours, Room temp (6 plates/batch)
5. Detector, EX 480/EM 530C, FDSS 10 cycles baseline (1sec/cycle)
6. Compound, 23 nL of stock solution from library
7. Detector, EX 480/EM 530C, FDSS 230 cycles (1sec/cycle) Agonist mode
8. Compound, 1 ul EC20 of TRH made up in HEPES HBSS, 10 nM final
9. Detector, EX 480/EM 530C, FDSS 100 cycles (1sec/cycle) Potentiator mode
A general note: In qHTS, concentration-response curves come from the screen itself.
With `CCOc1cc(CN2CCCC(CO)(Cc3ccc(F)cc3F)C2)ccc1OC` (stereo not drawn), the result was inactive. For `O=C(Nc1ccccc1)c1cccnc1Nc1ccccc1` the value was “inactive”. The result for `COC(=O)C1=C(C)NC2=C(C(=O)c3ccccc32)C1c1ccc(-c2ccc(C(=O)O)cc2)o1` (stereo not drawn) reads “inactive”.
